According to PubChem BioAssay (Tox21):
Records with an inconclusive call do not appear. The source made the active and inactive calls. Unless noted, calls follow the shape of the dose curve; as a rule, active = well fitted curve in the direction sought with a large enough effect in the repeat runs; inconclusive = weak or mixed curves; inactive = no such curve, though single readings can be large; an effect the other way counts as inactive or inconclusive.

Tests used:
[1] = target: Thyrotropin receptor (Homo sapiens) (UniProt P16473); assay: qHTS assay to identify small molecule agonists of the thyroid stimulating hormone receptor (TSHR) signaling pathway (AID 1224843; calls by dose curve; also: nearly all actives have a fitted effect of over 45% in size)
How it was run: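 Agonist-mode screen: TSHR HEK293 cells received test chemicals for half an hour at room temperature, then HTRF cAMP detection reagents for one hour prior to fluorescence measurement. Each chemical ran as a 15-concentration series, triplicated.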

[2] = qHTS assay to identify small molecule agonists of the hypoxia (HIF-1) signaling pathway - cell viability counter screen (AID 1224844; calls by dose curve; also: nearly all actives have a fitted effect of over 50% in size)
How it was run: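 Cytotoxicity was measured in parallel with the HRE-driven beta-lactamase readout: after 17 hrs of compound exposure at 37C, HRE-bla ME-180 cells received CellTiter-Glo and luminescence was recorded 30 min later.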

[3] = qHTS assay to identify small molecule agonists of H2AX (AID 1224845; active = well fitted activation curve with a large enough effect in the signal ratio in the repeat runs, not every such curve was filed as active; the % refers to the signal ratio)
How it was run: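 Wild-type CHO-K1 cells, plated overnight, exposed 3hr at 37C to 15 concentrations (0.76% DMSO final). Lysed, then HTRF anti-pH2AX (S139) cryptate and anti-H2AX-d2 antibodies, 24 hr room temperature; 665/620 nm emission read.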

[4] = qHTS assay to identify small molecule agonists of H2AX - cell viability counter screen (AID 1224847; calls by dose curve; also: top concentration of the series differs between compounds; nearly all actives have a fitted effect of over 30% in size)
How it was run: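 For this counter screen, overnight-attached CHO-K1 cells received test compounds (15 concentrations, 0.76% DMSO final); 3 hr later at 37C, CellTiter-Glo reagent was added and luminescence recorded after 30 min at room temperature.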

[5] = qHTS RealTime-Glo MT Cell Viability Assay in HepG2 cells - 24 hour (AID 1224867); also: nearly all actives have a fitted effect of over 50% in size
How it was run: (§1)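 Viability was tracked continuously by NanoLuc luminescence from prosubstrate reduced by living HepG2 cells, at successive time points over 40 h of compound exposure. Cells with reagent were preincubated 5 h at 37 °C before compound addition.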

[6] = qHTS RealTime-Glo MT Cell Viability Assay in HEK293 cells - 32 hour (AID 1224868); also: top concentration of the series differs between compounds; nearly all actives have a fitted effect of over 50% in size
How it was run: (§2)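 Viability tracked continuously by luminescence as live cells reduce a prosubstrate for NanoLuc; HEK293 cells preincubated 5 h, compound-treated at 37 C, and read at 0, 8, 16, 24, 32 and 40 h.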

[7] = qHTS RealTime-Glo MT Cell Viability Assay in HepG2 cells - 40 hour (AID 1224870); also: nearly all actives have a fitted effect of over 50% in size
How it was run: (§3)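 HepG2 cells (600/well) mixed with RealTime-Glo MT reagent, settled 5 h at 37 C/5% CO2 before compound addition. Nonlytic NanoLuc luminescence from viable-cell prosubstrate reduction read repeatedly during 40 h treatment at 37 C.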

[8] = A CellTox Green Cytotoxicity Assay to monitor cytotoxicity in HEK293 cells - 40 hour (AID 1224871); also: nearly all actives have a fitted effect of over 45% in size
How it was run: (§4)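 Cells (HEK293, 600/well) and dye reagent are dispensed together. After 5 h at 37 C, 23 nL compound is pinned in. Plates stay at 37 C for 40 h with fluorescence read at 0h, 8h, 16h, 24h, 32h and 40h.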

[9] = qHTS RealTime-Glo MT Cell Viability Assay in HEK293 cells - 16 hour (AID 1224872)
How it was run: as §2

[10] = qHTS RealTime-Glo MT Cell Viability Assay in HepG2 cells - 8 hour (AID 1224873); also: nearly all actives have a fitted effect of over 55% in size
How it was run: as §3

[11] = qHTS RealTime-Glo MT Cell Viability Assay in HEK293 cells - 40 hour (AID 1224874); conditions: RealTime-Glo luminescence; max response: stronger effect = lower value; also: nearly all actives have a fitted effect of over 50% in size
How it was run: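 Real-time viability in HEK293: signal arises when living cells convert a prosubstrate for NanoLuc in the medium, so luminescence tracks viable cell number. Compound (23 nL, DMSO) added 5 h post-seeding; kinetic reads at 0–40 h, 37 C.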

[12] = A CellTox Green Cytotoxicity Assay to monitor cytotoxicity in HepG2 cells - 16 hour (AID 1224876); also: nearly all actives have a fitted effect of over 45% in size
How it was run: (§5)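 Cells and non-lytic dye reagent are dispensed together (600 HepG2 cells/well) and incubated 5 h before DMSO compound transfer. Kinetic fluorescence is then recorded in the same wells during 40 h at 37 C.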

[13] = A CellTox Green Cytotoxicity Assay to monitor cytotoxicity in HepG2 cells - 24 hour (AID 1224878); also: nearly all actives have a fitted effect of over 45% in size
How it was run: as §5

[14] = A CellTox Green Cytotoxicity Assay to monitor cytotoxicity in HepG2 cells - 40 hour (AID 1224879); also: nearly all actives have a fitted effect of over 40% in size
How it was run: as §5

[15] = qHTS assay to identify small molecule antagonists of the estrogen related receptor (ERR) signaling pathway from Tox21 library (AID 1224848); also: nearly all actives have a fitted effect of over 50% in size
How it was run: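 Quantitative high-throughput format: ERR reporter cells (2,000/well) pre-incubated 6 h, treated 18 h at 37 C with compounds in DMSO alongside positive and negative controls, then read by ONE-Glo luminescence.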

[16] = A CellTox Green Cytotoxicity Assay to monitor cytotoxicity in HEK293 cells - 0 hour (AID 1224869); also: nearly all actives have a fitted effect of over 50% in size
How it was run: as §4

[17] = A CellTox Green Cytotoxicity Assay to monitor cytotoxicity in HEK293 cells - 24 hour (AID 1224875); also: nearly all actives have a fitted effect of over 45% in size
How it was run: as §4

[18] = qHTS RealTime-Glo MT Cell Viability Assay in HepG2 cells - 32 hour (AID 1224877); also: nearly all actives have a fitted effect of over 55% in size
How it was run: as §1

[19] = qHTS assay to identify small molecule agonists of the hypoxia (HIF-1) signaling pathway (AID 1224846; active = well fitted activation curve with a large enough effect in the signal ratio in the repeat runs, not every such curve was filed as active; the % refers to the signal ratio)
How it was run: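 Compounds from the Tox21 10K library, dissolved in DMSO, are tested for induction of a hypoxia response element–controlled beta-lactamase reporter in ME-180 cells. Exposure lasts 17 hrs at 37C after a 5 hr settling period, followed by CCF4-AM FRET substrate.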

[20] = qHTS assay to identify small molecule agonists of the estrogen related receptor (ERR) signaling pathway from Tox21 library (AID 1224849; calls by dose curve; also: nearly all actives have a fitted effect of over 15% in size); conditions: ERR reporter cell line, ONE-Glo luciferase, 18 h; at 92.4 µM (top of the series) unless noted
How it was run: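 Cells carrying the ERR reporter were plated and allowed to settle for 6 h, exposed to library compounds for 18 h at 37 C, then lysed with ONE-Glo and luminescence measured.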
% is scaled to controls: 0 for no effect and ±100 for the full control effect.

Thyrotropin receptor (Homo sapiens), sequence (P16473 whole entry, looked up): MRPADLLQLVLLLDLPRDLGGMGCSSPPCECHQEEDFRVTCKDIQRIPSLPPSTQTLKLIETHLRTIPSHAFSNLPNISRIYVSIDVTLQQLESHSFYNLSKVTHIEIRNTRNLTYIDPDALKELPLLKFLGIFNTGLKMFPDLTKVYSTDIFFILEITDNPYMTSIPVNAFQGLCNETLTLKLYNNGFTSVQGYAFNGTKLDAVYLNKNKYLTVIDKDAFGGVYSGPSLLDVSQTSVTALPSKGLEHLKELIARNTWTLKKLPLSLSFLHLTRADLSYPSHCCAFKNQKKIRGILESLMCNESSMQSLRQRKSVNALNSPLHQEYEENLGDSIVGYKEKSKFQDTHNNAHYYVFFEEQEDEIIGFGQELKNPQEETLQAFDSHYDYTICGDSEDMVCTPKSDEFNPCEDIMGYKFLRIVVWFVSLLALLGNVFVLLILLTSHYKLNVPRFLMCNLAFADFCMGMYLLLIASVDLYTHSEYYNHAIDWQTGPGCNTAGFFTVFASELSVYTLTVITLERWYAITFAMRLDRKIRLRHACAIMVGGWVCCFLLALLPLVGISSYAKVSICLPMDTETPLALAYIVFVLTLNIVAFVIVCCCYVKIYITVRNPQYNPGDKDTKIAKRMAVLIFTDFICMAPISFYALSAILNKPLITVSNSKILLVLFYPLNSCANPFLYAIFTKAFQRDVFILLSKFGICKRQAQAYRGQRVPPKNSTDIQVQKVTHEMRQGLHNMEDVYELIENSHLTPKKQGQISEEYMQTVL

CN1CCC(=C2c3ccccc3CC(=O)c3sccc32)CC1
inactive: Potency [1] | Potency [2] | outcome [3] | Potency [4] | Potency [5] | Potency [6] | Potency [7] | Potency [8] | Potency [9] | Potency [10] | max response [11] -28.2% | Potency [12] | Potency [13] | Potency [14]

c1ccc(CC2=NCCN2)cc1
inactive: Potency [1] | Potency [2] | outcome [3] | Potency [4] | Potency [15] | Potency [5] | Potency [6] | Potency [16] | Potency [7] | Potency [8] | Potency [9] | Potency [10] | max response [11] -5.85% | Potency [17] | Potency [12] | Potency [18] | Potency [13] | Potency [14]

Cc1cc(O)cc2c1O[C@](C)(CCC[C@H](C)CCC[C@H](C)CCCC(C)C)CC2
inactive: Potency [1] | Potency [2] | outcome [19] | Potency [4] | Potency [15] | activity change, positive = activation [20] 6.7% [at 42.5 µM] | Potency [5] | Potency [6] | Potency [16] | Potency [7] | Potency [8] | Potency [9] | Potency [10] | max response [11] 5.25% | Potency [17] | Potency [12] | Potency [18] | Potency [13] | Potency [14]

Nc1nc2c(ncn2COC(CO)CO)c(=O)[nH]1
inactive: Potency [1] | Potency [2] | outcome [3] | Potency [4] | Potency [16] | Potency [8] | Potency [17] | Potency [12] | Potency [13] | Potency [14]

NCCc1cnc[nH]1
inactive: Potency [1] | Potency [2] | outcome [3] | Potency [4] | Potency [5] | Potency [6] | Potency [16] | Potency [7] | Potency [8] | Potency [9] | Potency [10] | max response [11] -0.307% | Potency [17] | Potency [12] | Potency [13] | Potency [14]

C1CN(CCOCCN2CCOCC2)CCO1
inactive: Potency [1] | Potency [2] | outcome [19] | Potency [4] | Potency [15] | activity change, positive = activation [20] -7.8% | Potency [5] | Potency [6] | Potency [16] | Potency [7] | Potency [8] | Potency [9] | Potency [10] | max response [11] 4.52% | Potency [12] | Potency [18] | Potency [14]

COc1nc(N)nc2c1ncn2[C@@H]1O[C@H](CO)[C@@H](O)[C@@H]1O
inactive: Potency [1] | Potency [2] | outcome [19] | Potency [4] | Potency [15] | activity change, positive = activation [20] 4.89% [at 42.5 µM] | Potency [5] | Potency [6] | Potency [7] | Potency [8] | Potency [9] | Potency [10] | max response [11] 14.1% | Potency [17] | Potency [12] | Potency [18] | Potency [13] | Potency [14]

Nc1cc(=O)[nH]c(N)n1
inactive: Potency [1] | Potency [2] | Potency [4] | Potency [5] | Potency [16] | Potency [7] | Potency [8] | Potency [9] | Potency [10] | Potency [17] | Potency [12] | Potency [18] | Potency [13] | Potency [14]

N[C@@H](C(=O)N[C@@H]1C(=O)N2C(C(=O)O)=C(Cl)CS[C@H]12)c1ccccc1
inactive: activation [1] -0.277% [at 8.39 µM] | activity change, negative = cytotoxicity [2] 1.81% [at 6.97 µM] | activity change, negative = cytotoxicity [4] -0.534% [at 14 µM] | activity, negative = inhibition [15] 7.8% [at 8.39 µM] | activity change, positive = activation [20] 4.35% [at 8.39 µM] | activity change, negative = cytotoxicity [5] 0.732% [at 6.97 µM] | activity change, negative = cytotoxic [6] 8.14% [at 6.97 µM] | cytotoxicity [16] 2.09% [at 6.97 µM] | activity change, negative = cytotoxic [7] 0.227% [at 6.97 µM] | cytotoxicity increase [8] 2.56% [at 6.97 µM] | activity change, negative = cytotoxicity [9] 12.8% [at 6.97 µM] | viability change, negative = cytotoxic [10] 3.66% [at 6.97 µM] | max response [11] 6.7% | activity change [17] 0.0795% [at 6.97 µM, stronger effect = higher value] | cytotoxicity increase [12] -14% [at 6.97 µM] | activity change, negative = cytotoxic [18] 1.49% [at 6.97 µM] | cytotoxicity [13] -20.4% [at 6.97 µM] | cytotoxicity increase [14] -14.3% [at 6.97 µM]

CC(C)NCCCC1(C(N)=O)c2ccccc2-c2ccccc21
inactive: Potency [1] | Potency [2] | outcome [19] | Potency [4] | Potency [15] | activity change, positive = activation [20] 9.55% [at 42.5 µM] | Potency [5] | Potency [6] | Potency [16] | Potency [7] | Potency [8] | Potency [9] | Potency [10] | max response [11] -19.1% | Potency [13] | Potency [14]

Oc1ccc(C2CNCCc3c2cc(O)c(O)c3Cl)cc1 (stereo unspecified)
inactive: Potency [1] | Potency [2] | outcome [19] | Potency [4] | Potency [5] | Potency [6] | Potency [7] | Potency [8] | Potency [9] | Potency [10] | max response [11] -10.9% | Potency [13] | Potency [14]

NC(=O)COCCN1CCN(C(c2ccccc2)c2ccc(Cl)cc2)CC1 (stereo unspecified)
inactive: Potency [1] | Potency [2] | outcome [19] | Potency [4] | Potency [15] | activity change, positive = activation [20] 5.27% [at 42.5 µM] | Potency [5] | Potency [6] | Potency [16] | Potency [7] | Potency [8] | Potency [9] | Potency [10] | max response [11] 4.08% | Potency [17] | Potency [18] | Potency [13] | Potency [14]

CC/C=C\CCOC(C)=O
inactive: Potency [1] | Potency [2] | outcome [19] | Potency [4] | Potency [15] | activity change, positive = activation [20] 8.11% | Potency [5] | Potency [6] | Potency [16] | Potency [7] | Potency [8] | Potency [9] | Potency [10] | max response [11] -1.39% | Potency [17] | Potency [12] | Potency [13] | Potency [14]

COC(=O)CCSCCC(=O)OC
inactive: Potency [1] | Potency [2] | outcome [19] | Potency [4] | Potency [15] | activity change, positive = activation [20] 1.8% | Potency [5] | Potency [7] | Potency [8] | Potency [9] | Potency [10] | max response [11] 0.851% | Potency [17] | Potency [12] | Potency [18] | Potency [13] | Potency [14]
